Measurements as given in PubChem BioAssay (Tox21).
“And” between values parts separate entries of the source, which are not always exact repeats. Identical values can stand only once. Records with an inconclusive call do not appear. Some structures have more than one record in an assay (separate samples or runs), and their calls can disagree. The source made the active and inactive calls. The call rests on the fitted dose curve; in most records, active means well fitted curve in the direction sought with a large enough effect in the repeat runs; inconclusive means weak or mixed curves; inactive means no such curve, though single readings can be large; an effect the other way counts as inactive or inconclusive.

What was measured:
[1] = qHTS RealTime-Glo MT Cell Viability Assay in HEK293 cells - 16 hour (AID 1224872); further: nearly all actives have a fitted effect of over 50% in size; further: potency means the concentration at half of the fitted maximal effect
Summary of the method: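 Viability tracked continuously by luminescence as live cells reduce a prosubstrate for NanoLuc; HEK293 cells preincubated 5 h, compound-treated at 37 C, and read at 0, 8, 16, 24, 32 and 40 h.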

[2] = qHTS RealTime-Glo MT Cell Viability Assay in HepG2 cells - 8 hour (AID 1224873); further: nearly all actives have a fitted effect of over 55% in size; further: potency means the concentration at half of the fitted maximal effect
Summary of the method: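 Real-time viability: cells seeded at 600 per well together with NanoLuc and cell-permeant prosubstrate, compounds added after 5 h incubation. Luminescence tracked at 0, 8, 16, 24, 32 and 40 h of exposure.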

[3] = qHTS RealTime-Glo MT Cell Viability Assay in HEK293 cells - 40 hour (AID 1224874); conditions: RealTime-Glo luminescence; max response: stronger effect = lower value; further: nearly all actives have a fitted effect of over 50% in size; further: potency means the concentration at half of the fitted maximal effect
Summary of the method: (§1)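 Tox21 screen in HEK293 using RealTime-Glo MT chemistry, with cells and reagent co-dispensed. Luminescence proportional to viable cell number was captured at intervals during 40 h compound exposure at 37 C.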

[4] = A CellTox Green Cytotoxicity Assay to monitor cytotoxicity in HEK293 cells - 24 hour (AID 1224875); further: nearly all actives have a fitted effect of over 45% in size; further: potency means the concentration at half of the fitted maximal effect
Summary of the method: (§2)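 Seeding of HEK293 cells together with cytotoxicity dye preceded a 5 h incubation at 37 C/5% CO2. Test compounds in DMSO were then added and fluorescence monitored across 40 h.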

[5] = A CellTox Green Cytotoxicity Assay to monitor cytotoxicity in HepG2 cells - 16 hour (AID 1224876); further: nearly all actives have a fitted effect of over 45% in size; further: potency means the concentration at half of the fitted maximal effect
Summary of the method: (§3)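 Nonlytic assay: viable cells exclude the dye, so fluorescence scales with cell death. HepG2 at 600 cells/well, compounds added after 5 h, signal read across 40 h.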

[6] = qHTS RealTime-Glo MT Cell Viability Assay in HepG2 cells - 32 hour (AID 1224877); further: nearly all actives have a fitted effect of over 55% in size; further: potency means the concentration at half of the fitted maximal effect
Summary of the method: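 Viability was tracked continuously by NanoLuc luminescence from prosubstrate reduced by living HepG2 cells, at successive time points over 40 h of compound exposure. Cells with reagent were preincubated 5 h at 37 °C before compound addition.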

[7] = A CellTox Green Cytotoxicity Assay to monitor cytotoxicity in HepG2 cells - 24 hour (AID 1224878); further: nearly all actives have a fitted effect of over 45% in size; further: potency means the concentration at half of the fitted maximal effect
Summary of the method: as §3

[8] = A CellTox Green Cytotoxicity Assay to monitor cytotoxicity in HepG2 cells - 40 hour (AID 1224879); further: nearly all actives have a fitted effect of over 40% in size; further: potency means the concentration at half of the fitted maximal effect
Summary of the method: as §3

[9] = qHTS RealTime-Glo MT Cell Viability Assay in HEK293 cells - 0 hour (AID 1224880); further: top concentration of the series differs between compounds; nearly all actives have a fitted effect of over 45% in size
Summary of the method: as §1

[10] = A CellTox Green Cytotoxicity Assay to monitor cytotoxicity in HEK293 cells - 32 hour (AID 1224881); further: nearly all actives have a fitted effect of over 40% in size; further: potency means the concentration at half of the fitted maximal effect
Summary of the method: as §2
On the % scale 0 is the no-effect control and ±100 the full control effect.

CC(C)C(=O)c1c(C(C)C)nn2ccccc12
inactive: Potency [1] | Potency [2] | max response [3] -0.81% | Potency [4] | Potency [5] | Potency [6] | Potency [7] | Potency [8] | Potency [9] | Potency [10]

Cc1ccnc2c1NC(=O)c1cccnc1N2C1CC1
inactive: Potency [1] | Potency [2] | max response [3] -13.4% and -3.25% | Potency [4] | Potency [5] | Potency [6] | Potency [7] | Potency [8] | Potency [9] | Potency [10]

CC(C(O)c1ccc(O)cc1)N1CCC(Cc2ccccc2)CC1 (centres undefined)
inactive: Potency [1] | Potency [2] | max response [3] -13.3% | Potency [4] | Potency [5] | Potency [6] | Potency [7] | Potency [8] | Potency [9] | Potency [10]

Oc1ccc(Cl)cc1Cc1cc(Cl)ccc1O
inactive: Potency [2] | Potency [4] | Potency [5] | Potency [7] | Potency [8] | Potency [9] | Potency [10]
active: Potency [1] 22.3 µM | Potency [3] 17.7 µM and 43.6 µM and 16.9 µM | Potency [6] 49.9 µM

CC(C)(C)c1ccc(O)c(C(C)(C)C)c1
active: Potency [1] 34.5 µM | Potency [2] 38.9 µM | Potency [3] 38.7 µM | Potency [4] 21.8 µM and 34.7 µM | Potency [5] 48.8 µM and 43.6 µM | Potency [7] 48.8 µM and 43.6 µM | Potency [8] 48.8 µM and 43.6 µM | Potency [10] 24.4 µM and 34.7 µM
inactive: max response [3] -25% | Potency [9]

NCCO
inactive: Potency [1] | Potency [2] | max response [3] -3.29% and 1.65% | Potency [4] | Potency [5] | Potency [6] | Potency [7] | Potency [8] | Potency [9] | Potency [10]

CC(C)(C)NC(=O)[C@@H]1CN(Cc2cccnc2)CCN1C[C@@H](O)C[C@@H](Cc1ccccc1)C(=O)N[C@H]1c2ccccc2C[C@H]1O
inactive: Potency [1] | Potency [2] | max response [3] 0.0575% and 0.362% | Potency [4] | Potency [5] | Potency [6] | Potency [7] | Potency [8] | Potency [9] | Potency [10]

Nc1cc(Cl)c(-c2cc(Cl)c(N)cc2Cl)cc1Cl
inactive: Potency [2] | Potency [4] | Potency [6] | Potency [9] | Potency [10]
inactive and 54.9 µM (active): Potency [5] | Potency [7]
active: Potency [1] 24.5 µM | Potency [3] 6.91 µM and 1.74 µM | Potency [8] 4.36 µM and 54.9 µM

OCC(CO)N[C@H]1C[C@](O)(CO)[C@@H](O)[C@H](O)[C@H]1O
inactive: Potency [1] | Potency [2] | max response [3] 11.4% | Potency [4] | Potency [5] | Potency [6] | Potency [7] | Potency [8] | Potency [9] | Potency [10]

CCCCC/C=C/CC1CC(=O)OC1=O (centres undefined)
inactive: Potency [1] | Potency [2] | max response [3] 1.06% | Potency [4] | Potency [5] | Potency [6] | Potency [7] | Potency [8] | Potency [9] | Potency [10]

O=C1NCC2(CCN(CCc3ccccc3)CC2)O1
inactive: Potency [1] | Potency [2] | max response [3] 2.88% | Potency [4] | Potency [5] | Potency [6] | Potency [7] | Potency [8] | Potency [9] | Potency [10]

CCN(CC)CCOc1ccc(/C(=C(\Cl)c2ccccc2)c2ccccc2)cc1
inactive: Potency [9]
active: Potency [1] 14.1 µM and 21.3 µM | Potency [2] 31.6 µM | Potency [3] 12.6 µM and 19 µM | Potency [4] 31.6 µM and 23.9 µM | Potency [5] 31.6 µM and 21.3 µM | Potency [6] 19.9 µM and 23.9 µM | Potency [7] 19.9 µM and 21.3 µM | Potency [8] 17.7 µM and 16.9 µM | Potency [10] 28.1 µM and 23.9 µM

CC(=O)OCC1=C(C(=O)O)N2C(=O)[C@@H](NC(=O)Cc3cccs3)[C@H]2SC1
inactive: Potency [1] | Potency [2] | max response [3] 6.98% | Potency [4] | Potency [5] | Potency [6] | Potency [7] | Potency [8] | Potency [9] | Potency [10]

CC(=O)CC(=O)Nc1ccc2[nH]c(=O)[nH]c2c1
inactive: Potency [1] | Potency [2] | max response [3] -1.76% | Potency [4] | Potency [5] | Potency [6] | Potency [7] | Potency [8] | Potency [9] | Potency [10]

COc1ccc(Cc2cnc(N)nc2N)cc1OC
inactive: Potency [1] | Potency [2] | max response [3] 0.446% | Potency [4] | Potency [5] | Potency [6] | Potency [7] | Potency [8] | Potency [9] | Potency [10]

O=C(O)CP(=O)(O)O
inactive: Potency [1] | Potency [2] | max response [3] -6.08% | Potency [4] | Potency [5] | Potency [6] | Potency [7] | Potency [8] | Potency [9] | Potency [10]

CC(C)CCOCc1ccccc1
inactive: Potency [1] | Potency [2] | max response [3] 2.97% | Potency [4] | Potency [5] | Potency [6] | Potency [7] | Potency [8] | Potency [9] | Potency [10]

C[N+]1([O-])CCOCC1
inactive: Potency [1] | Potency [2] | max response [3] 0.178% | Potency [4] | Potency [5] | Potency [6] | Potency [7] | Potency [8] | Potency [9] | Potency [10]

C=CC(=O)OCCCCCCCC
inactive: Potency [1] | Potency [2] | max response [3] 3.71% | Potency [4] | Potency [5] | Potency [6] | Potency [7] | Potency [8] | Potency [9] | Potency [10]

C1COC(NC(C2CC2)C2CC2)=N1
inactive: Potency [1] | Potency [2] | max response [3] 5.02% | Potency [4] | Potency [5] | Potency [6] | Potency [7] | Potency [8] | Potency [9] | Potency [10]

COc1nc(C)nc(Cl)c1NC1=NCCN1
inactive: Potency [1] | Potency [2] | max response [3] 2.57% | Potency [4] | Potency [5] | Potency [6] | Potency [7] | Potency [8] | Potency [9] | Potency [10]

CCCCCCCCCCCCc1ccccc1O
inactive and 43.6 µM (active): Potency [6]
inactive and 21.9 µM (active): Potency [5]
inactive and 34.7 µM (active): Potency [2]
inactive: Potency [9]
active: Potency [1] 43.1 µM and 43.6 µM | Potency [3] 48.3 µM and 49 µM | Potency [4] 43.1 µM and 38.9 µM | Potency [7] 17.4 µM | Potency [8] 48.3 µM and 21.9 µM | Potency [10] 43.1 µM and 38.9 µM

C=CS(=O)(=O)O
inactive: Potency [1] | Potency [2] | max response [3] 2.23% | Potency [4] | Potency [5] | Potency [6] | Potency [7] | Potency [8] | Potency [9] | Potency [10]

CC1COC(=O)O1 (centres undefined)
inactive and 38.9 µM (active): Potency [5]
inactive and 43.6 µM (active): Potency [7] | Potency [8]
inactive: Potency [1] | Potency [2] | max response [3] 9.29% and -24.4% | Potency [4] | Potency [6] | Potency [9] | Potency [10]

O=C(O)Cn1cnnn1
inactive: Potency [1] | Potency [2] | max response [3] 0.0865% | Potency [4] | Potency [5] | Potency [6] | Potency [7] | Potency [8] | Potency [9] | Potency [10]

COc1cc(C(=S)N2CCOCC2)ccc1O
inactive: Potency [1] | Potency [2] | max response [3] 0.473% | Potency [4] | Potency [5] | Potency [6] | Potency [7] | Potency [8] | Potency [9] | Potency [10]

CCOc1ccccc1C(N)=O
inactive: Potency [1] | Potency [2] | max response [3] -15.3% and 4.4% | Potency [4] | Potency [5] | Potency [6] | Potency [7] | Potency [8] | Potency [9] | Potency [10]

CC(COc1ccccc1)N(CCCl)Cc1ccccc1 (centres undefined)
active: Potency [1] 49.5 µM and 49 µM | Potency [3] 49.5 µM and 49 µM | Potency [8] 55.5 µM | Potency [10] 55.5 µM and 21.3 µM
inactive: Potency [2] | Potency [4] | Potency [5] | Potency [6] | Potency [9]
55.5 µM (active) and inactive: Potency [7]

Nc1ccc(O)cc1
active: Potency [3] 32.1 µM
inactive: max response [3] 18.9% | Potency [4] | Potency [7] | Potency [8] | Potency [9] | Potency [10]
50.9 µM (active) and inactive: Potency [2]
40.4 µM (active) and inactive: Potency [1]

O=C(O)CCc1ccccc1
inactive: Potency [1] | Potency [2] | max response [3] 3.43% | Potency [4] | Potency [5] | Potency [6] | Potency [7] | Potency [8] | Potency [9] | Potency [10]

Nc1ccc2cc3ccccc3cc2c1
inactive: Potency [1] | Potency [2] | max response [3] -15.8% and 6.47% | Potency [4] | Potency [5] | Potency [6] | Potency [7] | Potency [8] | Potency [9] | Potency [10]

C/C=C/c1ccc(OCC)c(O)c1
inactive: Potency [1] | Potency [2] | max response [3] -14.3% and 2.47% | Potency [4] | Potency [5] | Potency [6] | Potency [7] | Potency [8] | Potency [9] | Potency [10]

OCCOCCN1CCN(C(c2ccccc2)c2ccc(Cl)cc2)CC1 (centres undefined)
9.64 µM (active) and inactive: Potency [1]
38.4 µM (active) and inactive: Potency [5] | Potency [7]
inactive: Potency [2] | max response [3] -17.5% | Potency [4] | Potency [9] | Potency [10]
active: Potency [3] 7.66 µM | Potency [8] 38.4 µM
